High-throughput results deposited in PubChem BioAssay by National Center for Advancing Translational Sciences (NCATS).
L3MBTL1 block: qHTS Assay for the Inhibitors of L3MBTL1 | 0.66% of 230,000 active | AID 485360, 2010 | AlphaScreen L3MBTL1–H3K9me1 peptide binding | Lethal(3)malignant brain tumor-like protein 1 (Homo sapiens), Q9Y468 | Potency, µM (titrated, usually from 57.1 µM), usual class: inhibitors; also: nearly all actives have a fitted effect of over 60% in size
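L3MBTL1 50 nM + b-AHA-H3(1-15)K9me1 75 nM, 30 min RT; compound added, 30 min RT; streptavidin donor/Ni-chelate acceptor beads 10 ug/mL each final, 30 min RT dark; AlphaScreen read.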
JMJD2A Tudor: qHTS Assay for Inhibitors of JMJD2A-Tudor Domain; Lysine-specific demethylase 4A (Homo sapiens), O75164; AlphaScreen JMJD2A-Tudor / H3K4me3 peptide binding; Potency, µM (series often up to 114 µM), hits mostly inhibitors; 4.4% of 390,000 active; AID 504339, 2011; also: nearly all actives have a fitted effect of over 50% in size
GLS inhibitor: qHTS for Inhibitors of Glutaminase (GLS); Potency, µM (titrated, usually from 45.5 µM), actives largely listed as inhibitors; AID 624170, 2012; 0.21% of 410,000 active; GLS enzymatic activity, qHTS titration
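Assay buffer: 45 mM KH2PO4 pH 8.2, 0.02% Tween-20. hKGA acts on L-glutamine (1 mM solution added); product glutamate is reported by an oxidase/peroxidase Amplex Red coupling, with fluorescence taken at baseline and 30 min.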
HP1b chromo inh: HTS for Inhibitors of HP1-beta Chromodomain Interactions with Methylated Histone Tails | AID 540317, 2011 | Chromobox protein homolog 1 (Homo sapiens), P83916 | Potency, µM (series often up to 114 µM), actives largely listed as inhibitors | 0.56% of 390,000 active | AlphaScreen HP1-beta / biotin-H3K9me3 peptide binding; also: nearly all actives have a fitted effect of over 70% in size
Target sequence (P83916 whole entry, looked up): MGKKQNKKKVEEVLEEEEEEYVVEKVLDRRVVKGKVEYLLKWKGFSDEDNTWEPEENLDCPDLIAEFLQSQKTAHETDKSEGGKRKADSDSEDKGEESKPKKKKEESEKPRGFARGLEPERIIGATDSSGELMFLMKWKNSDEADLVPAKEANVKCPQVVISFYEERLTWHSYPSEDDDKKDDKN
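Compound inhibition of the preformed complex between 50 nM HP1-beta and 50 nM biotinylated H3K9me3 peptide was read by AlphaScreen. Buffer was PBS pH 7.4 with 0.01% Tween-20. Incubations ran 30 min at room temperature, with 10 ug/mL donor/acceptor beads.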
G9a inh: qHTS Assay for Inhibitors of Histone Lysine Methyltransferase G9a. 8.8% of 350,000 active. Histone-lysine N-methyltransferase EHMT2 (Homo sapiens), Q96KQ7. AID 504332, 2011. Potency, µM (titrated, usually from 102 µM), usual class: inhibitors. G9a H3K9 monomethylation, AlphaScreen, 2 h; also: nearly all actives have a fitted effect of over 75% in size
Target sequence (Q96KQ7 913-1193 limits assumed): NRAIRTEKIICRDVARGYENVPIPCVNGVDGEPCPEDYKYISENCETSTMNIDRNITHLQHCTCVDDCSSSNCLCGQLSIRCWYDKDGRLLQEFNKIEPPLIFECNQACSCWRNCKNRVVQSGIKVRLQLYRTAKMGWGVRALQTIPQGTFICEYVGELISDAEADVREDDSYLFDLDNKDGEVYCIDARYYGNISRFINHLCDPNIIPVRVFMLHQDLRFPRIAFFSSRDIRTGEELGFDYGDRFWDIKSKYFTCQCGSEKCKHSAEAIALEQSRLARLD
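Methyltransferase reactions run at room temperature for 2 h (20 nM enzyme, 500 nM biotin-H3K9 peptide, 20 uM SAM) after a 15 min compound preincubation; product detected by AlphaScreen beads and anti-H3K9me1 antibody.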
BAZ2B inh: qHTS Assay for Inhibitors of BAZ2B; Potency, µM (doses to about 114 µM), hits mostly inhibitors; 4.4% of 360,000 active; Bromodomain adjacent to zinc finger domain protein 2B (Homo sapiens), Q9UIF8; AlphaScreen BAZ2B-H3K14Ac peptide displacement; AID 504333, 2011; also: nearly all actives have a fitted effect of over 60% in size
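Multi-concentration screen (max 110 uM) measuring displacement of acetylated histone H3 peptide from BAZ2B by AlphaScreen, using 50 nM protein, 50 nM peptide and 10 ug/mL streptavidin donor plus Ni-chelate acceptor beads.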
A number is an active result; – = inactive; ? = inconclusive; · = no result shown; ! = repeats disagree; [ ] = another dose, or the depositor's remark. The list is not random: actives were taken first. Their share in the collection is about 10%. Calls follow the shape of the dose curve; as a rule, active = well fitted curve in the direction sought with a large enough effect; inconclusive = small, poorly fitted or top-dose-only effect, or another doubt; inactive = no such curve, though single readings can be large; an effect the other way counts as inactive or inconclusive.

SMILES	L3MBTL1 block	JMJD2A Tudor	GLS inhibitor	HP1b chromo inh	G9a inh	BAZ2B inh
CC(C)c1cccc(C(C)C)c1OCCCCCN1CCOCC1	·	–	–	–	·	·
Cc1ccc(-n2c(C)cc(C(=O)CSc3nnnn3C)c2C)cc1	–	?	–	–	14µM	50µM
CC(C)(C)NC(=O)CSc1nc(-c2ccccc2)c(-c2ccccc2)[nH]1	·	–	–	–	–[12.7 µM]	–
COc1cc(-c2nnc(SCC(=O)Nc3cccc(C#N)c3)o2)cc(OC)c1OC	·	–	–	–	?	–
Oc1cc(CNCc2ccccc2)c(O)cc1CNCc1ccccc1	·	7.9µM	18µM	32µM	·	·
CCOC(=O)c1cccc(NC(=O)c2cc3c(=O)n(C)c4ccccc4c3n2C)c1	·	–	–	–	–	?
CCOc1ccc(CNC(=O)CCCn2nc(C)c3sc4ccccc4c3c2=O)cc1	·	–	–	–	–	–
Cc1ccc2nc3c(c(N)c2c1)CCN3c1ccccc1	–	0.79µM	–	?	18µM	56µM
CCOC(=O)N1CCc2c(sc(N)c2C#N)C1	–	–	–	–	20µM	–
CC(C)C[C@@H](CN)NC(=O)c1nc[nH]c1C(=O)N[C@@H](CC(=O)O)C(=O)CNC[C@H](C)NC(=O)c1nc[nH]c1C(=O)N[C@@H](CC(=O)O)C(=O)O	·	89µM	–	–	·	·
C=CCn1c(O)c(N=Nc2ccccc2C)c2ccccc21	–	?	–	?	3.98µM	–
Clc1cccc(-c2ccc(C=Nc3ccc(N4CCOCC4)cc3)o2)c1Cl	–	25µM	–	–	14µM	18µM
COc1ccc(N=Nc2ccc(CO)cc2)cc1	·	?	–	–	·	·
CC(C)OC(=O)c1ccc(Cn2nnc3sc4c(c3c2=O)CCCC4)cc1	·	–	–	–	–	–
CN1CCN(/N=C/c2ccc(-c3ccc([N+](=O)[O-])cc3Cl)o2)CC1	?	56.2µM	–	?	25.1µM	28.2µM
CCCN1CCc2c(sc(NC(=O)c3ccc(S(=O)(=O)N4CCN(C(=O)OCC)CC4)cc3)c2C(N)=O)C1	·	–	–	–	?	–
Cn1c(=O)c2c(nc(SCC(=O)O)n2Cc2cc3c(cc2Cl)OCO3)n(C)c1=O	·	44.7µM	–	–	?	?
COCCCN1CN(S(=O)(=O)c2ccc(C)cc2C)c2nc3ccccc3nc21	·	–	–	–	31.6µM	?
COc1ccc(C2Nc3ccc(NC(C)=O)cc3C(=O)N2Cc2cccc(Cl)c2)cc1COc1ccc(NC(C)=O)cc1 (stereo unspecified)	·	?	·	–	·	·
COc1ccc(C(=O)N/N=C/c2sc3ccccc3c2O)cc1	–	?	16µM	–	50µM	45µM
O=[N+]([O-])c1ccccc1OCCCN1CCOCC1	–	–	–	–	–[0.501 µM]	–
Cc1cc2c(NC(=O)Nc3ccc(F)cc3)cccc2nn1	–	–	–	–	50.1µM	–
CN(C)c1ccc(-c2nc3ccccc3n2C)cc1	–	–	–	–	?	?
CC(C)(C)C(=O)[C@@H]1[C@@H]2C(=O)N(C3CCCCC3)C(=O)[C@@H]2[C@H]2c3ccccc3C=CN12	·	?	·	–	10µM	–
CCCN1CCc2c(sc(NC(=O)CCS(=O)(=O)c3ccccc3)c2C(=O)OC)C1	·	–	–	–	40µM	–
SMILES	L3MBTL1 block	JMJD2A Tudor	GLS inhibitor	HP1b chromo inh	G9a inh	BAZ2B inh
Cc1ccc(NC(=O)CSc2ccc(C(N)=O)cc2[N+](=O)[O-])cc1C	–[11.4 µM]	14.1µM	?	–	–	–
COc1cccc(NC(=O)Cn2c(=O)n(-c3ccc(CC(=O)NCC4CCCO4)cc3)c(=O)c3ccccc32)c1 (stereo unspecified)	·	–	–	–	–	–
Cc1cc(C)c(NC(=O)Cn2c(=O)n(CCc3ccccc3)c(=O)c3ccccc32)c(C)c1	·	–	–	–	–	–
CCCN(CCC)C(=O)c1nn(C)c2c1CSc1ccccc1-2	·	–	–	–	–	–
CCCC(=O)Oc1c(Sc2ccc(Cl)cc2)c(C)nn1-c1ccccc1	·	–	–	–	3.98µM	–
Cc1cc(C(=O)N2CCCC(N3CCN(c4cccc(C(F)(F)F)c4)CC3)C2)c(C)o1 (stereo unspecified)	·	–	–	–	79µM	–
CC(=O)c1ccc(-n2c(CCC(=O)O)ccc2-c2ccc(C)cc2)cc1	·	?	–	–	–[2.33 µM]	–
O=C(Nc1ccc(S(=O)(=O)Nc2ncccn2)cc1)c1cccc(Cl)c1	·	–	–	–	–	–
O=C1NN(c2ccc(F)cc2)C(=O)/C1=C/c1cccs1	–	–	–	–	45µM	–
CCNC(=S)N/N=C/c1ccc(F)cc1	–	·	·	·	–	–
Cc1ccc(NC(=O)Cn2c(-c3ccc4c(c3)OCO4)cn(-c3ccccc3)c2=O)cc1	·	?	–	?	?	?
O=C(Nc1cccc(S(=O)(=O)N2CCOCC2)c1)c1ccccn1	·	–	–	–	25.1µM	?
CCC(=O)Nc1ccc2ccccc2c1	–	–	–	–	–	–
CC1CC(C)CN(CCCNC(=O)c2ccc(N3CCCC3=O)cc2)C1 (stereo unspecified)	·	–	–	–	7.94µM	–
CN(c1nccc(=O)[nH]1)C1CCN(c2nc3ccccc3n2Cc2ccc(F)cc2)CC1	·	·	–	·	–[12.7 µM]	·
CC(=O)NC(c1ccco1)c1cc(Cl)c2ccccc2c1O (stereo unspecified)	–	–	–	–	–[12.7 µM]	–
Oc1ccc(Cl)cc1C1C=C(c2ccc3c(c2)OCO3)NC(c2ccc(Br)cc2)N1 (stereo unspecified)	·	–	·	–	·	·
Cc1ccc2c(c1)c(C)c(C)n2CC(O)Cn1nc(C)c(Br)c1C (stereo unspecified)	–	50.1µM	–	–	?	44.7µM
O=C(NCCN1CCOCC1)C1(C(F)(F)F)C/C(=C\CCO)CCCO1 (stereo unspecified)	·	–	·	–	·	·
CCOc1ccc(/C=C2\SC(=S)N(CCC(=O)Nc3ccccc3C(=O)O)C2=O)cc1	·	–	–	–	35µM	?
Cc1nc2c(-c3ccccc3)c(C)nn2c(C)c1CCC(=O)NCc1ccc(F)cc1	·	–	–	–	–	–
